Hits are enriched below; roughly 2.4% of the tested compounds scored in any of these assays.
D2 ag-1: D2 dopamine receptor (human) agonism; 340,000 compounds, 0.53% hits; HEK293 T-REx D2 cells, calcium flux agonist mode; P14416; activation, % at 2 µM;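 active means activation over 3 SD above normal in the single-dose calcium agonist read, cut at about 30% in these data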; further: 0% is about no effect
Target sequence (P14416 whole entry, looked up): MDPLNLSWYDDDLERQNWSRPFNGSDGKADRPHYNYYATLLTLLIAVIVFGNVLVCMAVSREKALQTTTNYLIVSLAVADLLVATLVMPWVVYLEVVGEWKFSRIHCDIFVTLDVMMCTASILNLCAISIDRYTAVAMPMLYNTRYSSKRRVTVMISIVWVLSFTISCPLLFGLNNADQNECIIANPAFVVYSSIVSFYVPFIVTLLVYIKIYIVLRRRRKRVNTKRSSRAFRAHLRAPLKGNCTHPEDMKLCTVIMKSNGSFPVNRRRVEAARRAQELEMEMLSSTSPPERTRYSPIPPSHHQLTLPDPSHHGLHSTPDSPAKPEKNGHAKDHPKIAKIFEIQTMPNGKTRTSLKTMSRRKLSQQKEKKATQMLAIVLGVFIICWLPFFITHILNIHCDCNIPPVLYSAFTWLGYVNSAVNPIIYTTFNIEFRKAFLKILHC
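Agonism is scored from calcium flux in a force-coupled, inducible HEK293 cell line expressing D2, read kinetically for 180 s after compound addition against dopamine controls.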
D2 antag: antagonizes the human D2 dopamine receptor; HEK293 TREx D2 cells, calcium flux, dopamine EC80; P14416; inhibition, % at 10 µM; 340,000 compounds, 2% hits; in the data active means inhibition above about 30%; inactive means below that, where a call was filed; further: 0% is about no effect
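In this primary screen, negative modulation is detected by tracking calcium flux after an EC80 dopamine challenge in inducible HEK293 T-REx D2 cells preexposed to test compound for 180 s.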
D2 PAM-1: D2 dopamine receptor (human) potentiation; P14416; HEK293 T-REx D2, calcium flux, EC20 dopamine potentiation; potentiation, % at 10 µM; 340,000 compounds, 0.34% hits; AID 485347;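 active means potentiation over 3 SD above the plate norm, cut at about 30% in these data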; further: 0% is about no effect
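Potentiation of an EC20 dopamine calcium response is measured in a force-coupled, tetracycline-inducible Hek293 Trex D2 line. Compound-only kinetic reads over 180 s flag agonists before dopamine addition.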
D2 ag-2: agonists of human D2 dopamine receptor (beta-arrestin) | DiscoveRx PathHunter D2 beta-arrestin, luminescence, 90 min; 100% = 57 uM dopamine signal | activation, % (test concentration not listed) | 360,000 compounds, 0.084% hits | AID 624465; in the data active means activation above about 40%; inconclusive means between about 15% and that limit
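Agonist mode: compounds alone added to overnight-plated D2 PathHunter cells for 90 min at 37 C, with 57 uM final dopamine (EC100) defining full response. Beta-arrestin recruitment detected by chemiluminescent reagent, read after 1 h at ambient temperature.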
D2 PAM-2: positive allosteric modulators of human D2 dopamine receptor; P14416; DiscoveRx D2 beta-arrestin cells, luminescence, 90 min; 100% = 57 uM dopamine signal; potentiation, % (no concentration beside the values); 360,000 compounds, 0.23% hits; AID 624464; in the data active means potentiation above about 50%; inconclusive means mostly about 30% to 49%
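PathHunter D2 cells, attached overnight at 37 deg C, received compound in DMSO plus dopamine at EC20 (50 nM final) for 90 min at 37 deg C. Beta-arrestin recruitment was read as luminescence after 1 h with detection reagent at ambient temperature.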
Active calls of the source: *.

`O=C1c2cccc3c(N4CCCCC4)ccc(c23)C(=O)N1c1cccc(O)c1` gave D2 ag-1 57*, D2 antag 16, D2 PAM-1 -7, D2 ag-2 0 and D2 PAM-2 3.
Screening O=C1CCCN1c1ncc(S(=O)(=O)c2ccc([N+](=O)[O-])cc2)s1 returned D2 ag-1 1, D2 antag -12, D2 PAM-1 5, D2 ag-2 inconclusive and D2 PAM-2 54*.
Screening COc1cc(/C=C/c2nc(C#N)c(N3CCCCCC3)o2)cc(OC)c1OC returned D2 ag-1 -1 and D2 PAM-1 5.
COc1ccccc1C(O)P(=O)(OC(C)C)c1ccc(N(C)C)cc1 (stereo unspecified) was read as D2 ag-1 1, D2 antag 31*, D2 PAM-1 -3, D2 ag-2 0 and D2 PAM-2 -4.
Screening CCOc1nc(-c2ccccc2)ccc1-c1noc(-c2ccc(C)cc2)n1 returned D2 ag-1 -2 and D2 PAM-1 6.
COc1ccccc1NC(=O)Cn1c(=O)n(CCc2ccccc2)c(=O)c2c3c(sc21)CN(C(C)=O)CC3 was read as D2 ag-1 0 and D2 PAM-1 4.
`COc1cc(CNCCN2CCOCC2)ccc1OCc1cccc(Cl)c1` gave D2 ag-1 0, D2 antag 42*, D2 PAM-1 1, D2 ag-2 -1 and D2 PAM-2 -11.
CC(=O)Nc1ccc(S(=O)(=O)N2CCC(c3nnnn3-c3ccccc3)CC2)cc1 was read as D2 ag-1 1 and D2 PAM-1 1.
Screening CCOC(=O)c1cc(-c2ccc(OC)cc2)n(CCC(=O)Nc2ccccc2OC)c1C returned D2 ag-1 0 and D2 PAM-1 -4.
C(=N\Nc1nc(-c2ccccc2)cs1)/c1cccs1 was read as D2 ag-1 -1, D2 antag -11, D2 PAM-1 5, D2 ag-2 13 and D2 PAM-2 63*.
CCNc1ccc(S(=O)(=O)N2CCCCC2)cn1 was read as D2 ag-1 0, D2 antag 33*, D2 PAM-1 4, D2 ag-2 5 and D2 PAM-2 -3.
For O=C(c1ccc(C(F)(F)F)cc1)C1CCCN(Cc2cccn2-c2ncccn2)C1 (stereo unspecified) the results were D2 ag-1 1, D2 antag -37, D2 PAM-1 -3, D2 ag-2 -4 and D2 PAM-2 -16.
Screening Cc1ccc2c(c1)c1c3n2CCN(C(=O)c2ccc(C(F)(F)F)cc2)C3CCC1 (stereo unspecified) returned D2 ag-1 -1 and D2 PAM-1 -4.
CN(/N=C/c1ccc(-c2ccc([N+](=O)[O-])cc2)o1)c1ccccc1 was read as D2 ag-1 30*, D2 antag 8, D2 PAM-1 10, D2 ag-2 0 and D2 PAM-2 0.
`COC(=O)c1nn(-c2cccc(C)c2)c2nnc(Cc3ccccc3)c(=O)n12` gave D2 ag-1 0, D2 antag 63*, D2 PAM-1 -12, D2 ag-2 5 and D2 PAM-2 11.
Screening O=C(N/C=N/OCc1ccc(Cl)cc1Cl)NOCc1c(Cl)cccc1Cl returned D2 ag-1 0, D2 antag 31*, D2 PAM-1 -6, D2 ag-2 -5 and D2 PAM-2 -4.
Screening CCNC(=S)Nc1cc2oc3ccccc3c2cc1OC returned D2 ag-1 0, D2 antag -2, D2 PAM-1 -13, D2 ag-2 -5 and D2 PAM-2 -15.
For CCc1ccc(NC(=O)COc2cccc(-n3cnnn3)c2)cc1 the results were D2 ag-1 0, D2 antag 37*, D2 PAM-1 -29, D2 ag-2 -2 and D2 PAM-2 -9.
Screening COc1ccccc1NC(=O)c1sc2nc(-c3cc4cc(Cl)ccc4oc3=O)[nH]c(=O)c2c1C returned D2 ag-1 1 and D2 PAM-1 4.
Screening Cc1ccc(S(=O)(=O)N2CCOCC2)cc1NC(=O)CNCc1ccccc1Cl returned D2 ag-1 39*, D2 antag 0, D2 PAM-1 9, D2 ag-2 8 and D2 PAM-2 14.
Screening CCOC(=O)N1CCN(CCC(=O)Nc2ccc(OC)cc2)CC1 returned D2 ag-1 1, D2 antag -18, D2 PAM-1 -1, D2 ag-2 -3 and D2 PAM-2 -7.
For CCC(O)c1nc2ccccc2n1Cc1cc(C)ccc1C (stereo unspecified) the results were D2 ag-1 -1 and D2 PAM-1 2.
CCN(C(=O)CSc1nc2ccc(O)cc2c(=O)n1-c1ccc(OC)c(OC)c1)C1CCS(=O)(=O)C1 (stereo unspecified) was read as D2 ag-1 -1, D2 antag 43*, D2 PAM-1 9, D2 ag-2 -1 and D2 PAM-2 -70.
For CCc1nnc(NC(=O)C2CCCN(c3nc(C)cc(C)n3)C2)s1 (stereo unspecified) the results were D2 ag-1 3, D2 antag 0, D2 PAM-1 11, D2 ag-2 -2 and D2 PAM-2 3.
CCN1CCCC1CNC(=O)c1cc(OC)c(OC)c(OC)c1 (stereo unspecified) was read as D2 ag-1 1, D2 antag -19, D2 PAM-1 -21, D2 ag-2 0 and D2 PAM-2 -37.
For N/C(Cc1ccc([N+](=O)[O-])cc1)=N\OC(=O)C(c1ccccc1)c1ccccc1 the results were D2 ag-1 0, D2 antag 12, D2 PAM-1 -5, D2 ag-2 12 and D2 PAM-2 89*.
`CCOc1ccccc1NC(=O)NCc1ccccc1` gave D2 ag-1 -1, D2 antag 42*, D2 PAM-1 -21, D2 ag-2 -2 and D2 PAM-2 -11.
`COC(=O)c1ccccc1NS(=O)(=O)c1ccc(NC(C)=O)cc1` gave D2 ag-1 1, D2 antag -7, D2 PAM-1 17, D2 ag-2 -2 and D2 PAM-2 -1.
Screening CCOC(=O)c1c(-c2cccc([N+](=O)[O-])c2)csc1NC(=O)C1CC1 returned D2 ag-1 0, D2 antag -28, D2 PAM-1 8, D2 ag-2 11 and D2 PAM-2 55*.
For CCN1CCC[C@H]1CNC(=O)c1c(O)c(Cl)cc(Cl)c1OC the results were D2 ag-1 -2, D2 antag 76*, D2 PAM-1 -27, D2 ag-2 -7 and D2 PAM-2 -27.
`CC1=CC(c2ccc(Cl)cc2)n2nc(NS(=O)(=O)c3ccc(C)cc3)nc2N1` (stereo unspecified) gave D2 ag-1 0, D2 antag -8, D2 PAM-1 -3, D2 ag-2 0 and D2 PAM-2 0.
Screening Cc1cc(C(=O)NNC(=S)NC(C)c2ccccc2)c2ccccc2n1 (stereo unspecified) returned D2 ag-1 -1, D2 antag 45*, D2 PAM-1 5, D2 ag-2 -13 and D2 PAM-2 -41.

Screens as filed in PubChem.
